Outcome and AC50 data for 40 compounds are collected here from PubChem BioAssay (EPA / NIEHS).

Inconclusive results are not listed. Calls of active or inactive are those of the source. Rule for the calls: active = hit-call score of the fitted dose curve at least 0.9, where 1 is the maximum; inconclusive = response in the unintended direction; inactive = score below 0.9.

One may read the AC50 as the concentration giving half of the maximal activity seen.

Read-out in the assay: sulfotransferase (SULT2A), SULT2A1 (gene 6822)
Description: CLD_SULT2A_48hr: CellzDirect (CLD) Gene Expression Assay for sulfotransferase (SULT2A) at 48 hours (AID 2283710).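 Note: hits raise SULT2A1 transcript above the 0.2% DMSO vehicle baseline.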 The protocol:
CLD_48hr is a cell-based, multiplexed-readout assay that uses hepatocyte, a human liver primary cell, with measurements taken at 48 hours after chemical dosing in a 96-well plate.CLD_SULT2A_48hr is one of 16 assay component(s) measured or calculated from the CLD_48hr assay. It is designed to make measurements of mRNA induction, a form of inducible reporter, as detected with chemiluminescence signals by Quantitative Nuclease Protection Assay (qNPA) technology.Data from the assay component CLD_SULT2A_48hr was analyzed at the endpoint, CLD_SULT2A_48hr, in the positive analysis fitting direction relative to DMSO as the negative control and baseline of activity. Using a type of inducible reporter, gain-of-signal activity can be used to understand changes in the reporter gene as they relate to the gene SULT2A1. Furthermore, this assay endpoint can be referred to as a primary readout. To generalize the intended target to other relatable targets, this assay endpoint is annotated to the transferase intended target family, where subfamily is sulfotransferase.
Human hepatocyte cultures were treated daily for two consecutive days with fresh dosing solutions containing appropriate concentrations of the 320 ToxCast chemicals (chemical identities were blinded to CellzDirect and other ToxCast collaborators), vehicle control (0.2% DMSO), and positive control inducers as summarized in Table 1. Due to the large number of treatment groups and chemicals examined, the ToxCast chemicals were divided into two groups (spanning two independent cultures of hepatocytes from separate donor preparations (Hu778: ToxCast plates 1 and 2; Hu776: ToxCast plates 3 and 4). Each preparation of human hepatocyte cultures was treated with respective vehicle control, medium only control, set of six positive controls/reference chemicals for the five hepatic receptor pathways, and a subset of eight of the ToxCast chemicals (indoxacarb, pyrithiobac-sodium, norflurazon, cyhalofop-butyl, methomyl, thiram, acetochlor, and propiconazole). These replicate data, coupled with internal replicates designed within the blinded ToxCast chemical library, provided additional data to evaluate interindividual differences between hepatocyte preparations and their potential impact on chemical profiles.Cell morphology and integrity were evaluated using phase-contrast microscopy as an indicator of hepatocyte cell health (Tyson & Green, 1987). Cultures for each treatment group (i.e., media, vehicle [0.2% DMSO], positive control inducers [multiple concentrations], and the ToxCast chemicals [multiple concentrations]) were observed and cell morphology was assessed relative to vehicle control cultures at each harvest time point (0, 6, 24, or 48 h). […] Images were evaluated at the conclusion of the study to assess changes in cell integrity and account for the effects of chemical exposure on uncharacteristic changes in concentration-dependent gene expression profiles. The results from these determinations of apparent cytotoxicity were annotated (yes/no) alongside the corresponding qNPA data for reference.At the conclusion of each treatment period, hepatocyte cultures (96-well) were washed with 1 volume of HBSS, lysed by addition of 25 ul ArrayPlate lysis buffer (HTG, Tucson, AZ), and 70 ul/well of Denaturation Oil, denatured by incubation at 95C for 10 min, and frozen at approximately -70C until analysis by nuclease protection assay (qNPA) (Roberts et al., 2007). For qNPA analysis, cell lysates were thawed at 50C for approximately 30 min, qNPA probes were added, and samples were incubated at 95C for 10 min to begin the detection process by denaturing the target RNA, dissociating the duplexes and secondary structure hybridization. At the conclusion of the hybridization period, S1 nuclease reagent was added to each sample to digest all nonprotected nucleotides at 50C for 60-90 min. […]
In the case of `C=C(C)[C@H]1Cc2c(ccc3c2O[C@@H]2COc4cc(OC)c(OC)cc4[C@@H]2C3=O)O1`, the call was inactive.

For `C#CCC1=C(C)C(OC(=O)C2C(C=C(C)C)C2(C)C)CC1=O` (stereo not given), the compound was classed as inactive.

Turning to `CC[C@H](C)[C@H]1O[C@]2(C=C[C@@H]1C)C[C@@H]1C[C@@H](C/C=C(\C)[C@@H](O[C@H]3C[C@H](OC)[C@@H](O[C@H]4C[C@H](OC)[C@@H](NC)[C@H](C)O4)[C@H](C)O3)[C@@H](C)/C=C/C=C3\CO[C@@H]4[C@H](O)C(C)=C[C@@H](C(=O)O1)[C@]34O)O2`, the AC50 was 2 µM (active).

For the compound `CC(COc1ccc(Oc2ccccc2)cc1)Oc1ccccn1` (stereo not given), the compound was called inactive.

On to `COc1ccc(C(=CC(=O)N2CCOCC2)c2ccc(Cl)cc2)cc1OC`, for which the result was inactive.

`CCOP(=S)(OCC)Oc1ccc([N+](=O)[O-])cc1`: the AC50 was 5.32 µM (active).

With `CC(C)[C@H](C(=O)O[C@H](C#N)c1cccc(Oc2ccccc2)c1)c1ccc(Cl)cc1`, the call was inactive.

Turning to `CC(C)N(C(=O)SCC(Cl)=C(Cl)Cl)C(C)C`, the call was inactive.

As to `Cc1ccn2nc(S(=O)(=O)Nc3c(F)cccc3F)nc2n1`, the call was inactive.

Regarding `CCC(CC)Nc1c([N+](=O)[O-])cc(C)c(C)c1[N+](=O)[O-]`, the compound was called inactive.

On to `CCOC(=O)COc1cc(-c2nn(C)c(OC(F)F)c2Cl)c(F)cc1Cl`, for which the outcome was inactive.

With `CCOP(=O)(OCC)Oc1cc(C)nc(C(C)C)n1`, the half-maximal activity concentration (AC50) is 4.2 µM (active).

In the case of `CCOP(=O)(SC(C)CC)N1CCSC1=O` (stereo not given), the outcome was inactive.

On to `CCOP(=S)(OCC)Oc1ccc2c(C)c(Cl)c(=O)oc2c1`, for which the compound was classed as inactive.

As for `CCCSP(=O)(OCC)SCCC`, the call was inactive.

Consider `CN(C)NC(=O)CCC(=O)O`, for which the compound was classed as inactive.

Consider `CCOP(=S)(OCC)SCCSCC`, for which the outcome was inactive.

`CCCCOC(=O)[C@@H](C)Oc1ccc(Oc2ccc(C#N)cc2F)cc1`: the outcome was inactive.

On to `CCOP(=S)(OCC)Oc1cc(C)nc(C(C)C)n1`, for which the outcome was inactive.

`Nc1c(Cl)cc([N+](=O)[O-])cc1Cl`: the compound was classed as inactive.

With `C#CC(C)(C)NC(=O)c1cc(Cl)cc(Cl)c1`, the AC50 was 5.38 µM (active).

For `CC(C)=CC1C(C(=O)OCN2C(=O)C3=C(CCCC3)C2=O)C1(C)C` (stereo not given), the compound was classed as inactive.

With `O=[N+]([O-])c1cc(C(F)(F)F)c(Cl)c([N+](=O)[O-])c1Nc1ncc(C(F)(F)F)cc1Cl`, the result was inactive.

On to `N#CSCSC#N`, for which the outcome was inactive.

With `C[N+]1(C)CCCCC1`, the call was inactive.

As to `Cc1cc(C2CC2)nc(Nc2ccccc2)n1`, the outcome was inactive.

On to `CCNc1nc(Cl)nc(NC(C)(C)C#N)n1`, for which the compound was called inactive.

As for `COP(=O)(OC)OC(Br)C(Cl)(Cl)Br` (stereo not given), the compound was classed as inactive.

Take `CN(C)C(=O)Nc1cccc(C(F)(F)F)c1`: the outcome was inactive.

For the compound `COP(=O)(NC(C)=O)SC` (stereo not given), the outcome was inactive.

Turning to `CNC(=O)ON=C(C)SC`, the result was inactive.

Take `CC(=NC#N)N(C)Cc1ccc(Cl)nc1`: the outcome was inactive.

`COc1cc(OC)nc(Sc2cccc(Cl)c2C(=O)O)n1`: the outcome was inactive.

With `CSc1nc(NC(C)C)nc(NC(C)C)n1`, the compound was called inactive.

Consider `CCOP(=O)(NC(C)C)Oc1ccc(SC)c(C)c1` (stereo not given), for which the outcome was inactive.

For the compound `CNc1cnn(-c2cccc(C(F)(F)F)c2)c(=O)c1Cl`, the compound was classed as inactive.

Turning to `CC(C1CC1)C(O)(Cn1cncn1)c1ccc(Cl)cc1` (stereo not given), the compound was classed as inactive.

`CCc1cnc(C2=NC(C)(C(C)C)C(=O)N2)c(C(=O)O)c1` (stereo not given): the result was inactive.

For `CCCCN(CC)c1c([N+](=O)[O-])cc(C(F)(F)F)cc1[N+](=O)[O-]`, the result was inactive.

Consider `CON=C(C(=O)OC)c1ccccc1CON=C(C)c1cccc(C(F)(F)F)c1`, for which the compound was classed as inactive.
